HEK293 viab – GF-AFC viability counterscreen for inhibitors of alpha-synuclein gene (SNCA) expression | HEK-293-SNCA-luc viability, GF-AFC fluorescence, 24 h | Potency, µM (top dose mostly 57.1 µM), hits mostly cytotoxic | 150,000 tested, 0.12% active | AID 1671193, 2021; further: nearly all actives have a fitted effect of over 30% in size
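HEK-293-SNCA-luc cells (1500/well) plated 24 h, then exposed 24 h to a dilution series; GF-AFC added 30 min at 37C, fluorescence 405/540 nm; normalised to medium-only and DMSO wells, Hill fit.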
GPT2 inh – Primary qHTS assay for inhibitors of Glutamate pyruvate transaminase 2 (GPT2). Potency, µM (doses to about 57.7 µM), actives largely listed as inhibitors. Alanine aminotransferase 2 (Homo sapiens), Q8TD30. Recombinant GPT2, coupled pyruvate oxidase/HRP Amplex Red fluorescence. 100,000 tested, 0.25% active; further: nearly all actives have a fitted effect of over 60% in size
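Recombinant GPT2 (10ng/uL) with 250uM a-KG and 2mM L-alanine, 30 min at room temperature, in HEPES pH 7.5 buffer. Pyruvate detected by pyruvate oxidase/HRP/Amplex Red fluorescence after 30 min in the dark; AOA (50uM) as positive control.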
SNCA expr inhib – Primary qHTS assay for inhibitors of alpha-synuclein gene (SNCA) expression; HEK-293 SNCA-luciferase knock-in, luminescence, 24 h; Potency, µM (titrated, usually from 57.2 µM), usual class: inhibitors; 140,000 tested, 0.17% active; further: nearly all actives have a fitted effect of over 45% in size
IP6K1 inh – Primary qHTS assay for small molecule inhibitors of Inositol hexaphosphate kinase 1 (IP6K1). Inositol hexakisphosphate kinase 1 (Homo sapiens), Q92551. IP6K1 kinase, ADP-Glo luminescence, 2 h; active compounds read low. activity change, % (series mostly up to about 58 µM). 140,000 tested, 0.81% active. AID 1645851, 2021; in the data active means activity change below about -25%
Target sequence (Q92551 whole entry, looked up): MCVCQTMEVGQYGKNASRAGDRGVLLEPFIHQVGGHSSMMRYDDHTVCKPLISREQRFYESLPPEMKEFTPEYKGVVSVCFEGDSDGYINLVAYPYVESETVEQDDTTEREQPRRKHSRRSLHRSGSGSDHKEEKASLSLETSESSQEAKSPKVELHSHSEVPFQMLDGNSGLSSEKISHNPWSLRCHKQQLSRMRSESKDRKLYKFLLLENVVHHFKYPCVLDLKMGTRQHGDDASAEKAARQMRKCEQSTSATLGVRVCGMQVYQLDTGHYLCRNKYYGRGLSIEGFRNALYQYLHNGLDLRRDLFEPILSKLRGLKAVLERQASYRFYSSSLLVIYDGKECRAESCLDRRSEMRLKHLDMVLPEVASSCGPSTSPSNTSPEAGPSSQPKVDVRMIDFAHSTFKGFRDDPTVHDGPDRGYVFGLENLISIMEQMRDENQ
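ADP-Glo luminescence measures ADP made by human IP6K1 during a 2 h RT reaction with ATP/IP6 (mix at 1.3 mM/130 uM); top library doses 57.5 and 19.1 uM final.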
Each line names hits and unclear results; the compound was inactive in the other large screens; ! = a repeat was not active. A selection: hits, their analogues and other compounds. The true share with any hit is near 1%. Unless noted, the call rests on the fitted dose curve; in most records, active means well fitted curve in the direction sought with a large enough effect; inconclusive means small, poorly fitted or top-dose-only effect, or another doubt; inactive means no such curve, though single readings can be large; an effect the other way counts as inactive or inconclusive.

CC(C)=CC[C@@H](O)C1=CC(=O)c2c(O)ccc(O)c2C1=O	GPT2 inh 12µM (no result: IP6K1 inh)
COc1ccc(CN2C[C@H](O)C[C@H]2c2nc(-c3cccc(C)c3)no2)c2ccccc12	none
O=C(NC1CCN(Cc2cccc(-c3ccc(F)c(F)c3)c2)CC1)c1ccc(Cl)nc1	none (no result: HEK293 viab, GPT2 inh, SNCA expr inhib)
Cc1cccc(C2CN(C)CCc3c2cc(O)c(O)c3Cl)c1 (configuration not stated)	GPT2 inh 7.1µM (no result: IP6K1 inh)
CCOC(=O)c1ccc(N2C(=O)c3n[nH]c(-c4cccs4)c3C2c2ccc(Cl)cc2Cl)cc1 (configuration not stated)	HEK293 viab 22µM, SNCA expr inhib inconclusive (no result: GPT2 inh)
CC(C)CN(CCCNC(=O)CN1C(=O)COc2ccc(S(=O)(=O)N3CCCCCC3)cc21)CC(C)C	SNCA expr inhib 28µM (no result: GPT2 inh)
O=C(O)CCC1CCN(c2cc(NC3CC3)ncn2)CC1	SNCA expr inhib 1.1µM
CCCC(=O)c1cc2c(cc1NC(=O)c1ccccc1F)OCCO2	SNCA expr inhib 14µM (no result: GPT2 inh)
CN(C)Cc1c(C(=O)NCCOc2ccc(C(=O)NO)cc2)oc2ccccc12	HEK293 viab inconclusive, GPT2 inh 31µM!
Cc1nn2c(c1-c1ccccc1Oc1ccccc1)N(Cc1ccc(C(=O)O)s1)CCC2	HEK293 viab inconclusive, SNCA expr inhib 13µM
CCC(C)CC(=O)OC1C(=O)C(CO)=CC(O)C1C(C)C (configuration not stated)	HEK293 viab 19µM (no result: SNCA expr inhib)
CCc1ccccc1NC(=O)C(CC)Oc1ccccc1-c1nnc(-c2ccccc2)o1 (configuration not stated)	HEK293 viab inconclusive, SNCA expr inhib 8.9µM (no result: GPT2 inh)
C=C1C(=O)O[C@@H]2C/C(C)=C\C(=O)/C=C(\C)[C@@H](OC(=O)/C(C)=C\C)[C@H](O)[C@@H]12	HEK293 viab 15µM (no result: SNCA expr inhib)
C[C@H](NCc1ccc2c(c1)nc(NC(=O)c1ccc(-c3cn[nH]c3)s1)n2CCc1ccccc1)C(C)(C)C	HEK293 viab inconclusive, SNCA expr inhib 6.8µM (no result: IP6K1 inh)
COC(=O)c1nnn(-c2cccc(C)c2)c1C(=O)OC	none (no result: GPT2 inh)
COCC(=O)Nc1ccc(-c2c(C(C)C)nn(-c3cccc(F)c3)c2OC(C)=O)cc1	GPT2 inh inconclusive
CC(=O)Oc1c(-c2ccc(NC(=O)c3ccco3)cc2)c(-c2cccc(C)c2)nn1-c1cccc(F)c1	GPT2 inh inconclusive
CC(=O)N1CC2(Cc3ccccc3N(C(C)=O)C2)C1	none
c1ccc(OCC2CN(Cc3ccc4[nH]ccc4c3)CC23CN(c2ccccc2)C3)cc1 (configuration not stated)	HEK293 viab inconclusive, SNCA expr inhib 20µM
Cc1cc(C)cc(-c2ccc(CN3CCCC(NC(=O)Cc4cccc(Cl)c4)C3)cc2)c1 (configuration not stated)	SNCA expr inhib inconclusive
COc1ccc(F)cc1-c1ccc(CN2CCC(NC(=O)c3ccncc3)C2)cc1 (configuration not stated)	none (no result: HEK293 viab, GPT2 inh, SNCA expr inhib)
O=C(Cc1ccccc1)Nc1cccc(-c2nc3cccnc3s2)c1	none (no result: GPT2 inh)
CSc1ccc(-c2cccc(CN3CCC(NC(=O)c4ccccc4F)CC3)c2)cc1	none (no result: HEK293 viab, GPT2 inh, SNCA expr inhib)
O=C(NC1CCCC1)N1CCC(C(=O)N2CCC(N3CCCC3=O)CC2)CC1	none
CCCNc1cc(N2CCC(CCC(=O)NCC)CC2)ncn1	SNCA expr inhib 2.5µM
CNC(=O)C1CCN(c2nc3ccccc3nc2C(F)(F)F)CC1	none (no result: GPT2 inh)
Cc1cccc(NC(=O)c2nc(S(C)(=O)=O)ncc2Cl)c1	HEK293 viab 20µM, SNCA expr inhib inconclusive (no result: GPT2 inh)
Cc1ccccc1C(=O)OCc1cc(=O)n2nc(C3CCCCC3)sc2n1	none (no result: GPT2 inh)
CCOC(=O)C1c2c(OC)ccc3c2C(=CC(C)(C)CO3)CN1C (configuration not stated)	none (no result: HEK293 viab, GPT2 inh, SNCA expr inhib)
Cc1nn2c(c1-c1ccnn1C(C)C)N(Cc1cccc(C#N)c1)CCC2	HEK293 viab inconclusive, SNCA expr inhib 2.8µM
O=c1[nH]c(C2CCCN(Cc3ccccc3)C2)nc2ccc(F)cc12 (configuration not stated)	none
COc1ccc(-c2ccc(-c3nc(CC(C)C)no3)cn2)c2cccnc12	GPT2 inh inconclusive
CCNc1cc(N2CCC(CCC(=O)NCC3CC3)CC2)ncn1	SNCA expr inhib inconclusive
O=C(NCCC1CCCCC1)C1CCCN1C(=O)c1cccc(-c2ccccn2)c1 (configuration not stated)	none
COc1ccc(C(=O)N[C@@H]2CN(Cc3ccccc3)C[C@H]2CN(C)C)cc1	SNCA expr inhib inconclusive
CCCNc1cc(N2CCC(CCC(=O)Nc3cccc(C)c3)CC2)ncn1	GPT2 inh inconclusive, SNCA expr inhib 2µM
COc1cccc(CCC(=O)N2CC3CC(C2)[C@H]2CCCC(=O)N2C3)c1 (some centres not stated)	none
CCS(=O)(=O)c1ncc(Cl)c(C(=O)N2CCN(c3ccc(OC)cc3)CC2)n1	HEK293 viab 14µM, SNCA expr inhib inconclusive (no result: GPT2 inh)
C=C1C(=O)O[C@@H]2[C@H]3C(C)=CC(=O)C3=C(C)[C@@H](OC(=O)/C(C)=C\C)[C@H](O)[C@@H]12	HEK293 viab inconclusive (no result: SNCA expr inhib)
CC(C)c1cc2c(c(O)c1O)[C@@]13CCCC(C)(C)C1[C@@H](O)[C@@H]2OC3=O (some centres not stated)	none (no result: SNCA expr inhib)
CCS(=O)(=O)c1ncc(Cl)c(C(=O)NCc2ccc(OC)cc2)n1	HEK293 viab inconclusive, SNCA expr inhib 22µM (no result: GPT2 inh)
Oc1cc(O)c2c(c1)O[C@H](c1ccc(O)c(O)c1)[C@H](O)C2	GPT2 inh 28µM
CCS(=O)(=O)c1ncc(Cl)c(C(=O)Nc2ccccc2)n1	HEK293 viab 7.1µM, SNCA expr inhib 2.2µM (no result: GPT2 inh)
Cc1ccc(NC(=O)N2CCc3c(C(=O)NC(C)c4cccnc4)cccc32)cc1 (configuration not stated)	SNCA expr inhib 4µM
Cc1ccc(CS(=O)(=O)c2ncc(Cl)c(C(=O)Nc3nnc(C(C)C)s3)n2)cc1	HEK293 viab 25µM, SNCA expr inhib inconclusive (no result: GPT2 inh)
COc1cccc(-c2nn(-c3ccccc3)c(OC(C)=O)c2-c2ccc(NC(=O)C3CCCC3)cc2)c1	GPT2 inh 7.1µM
CC(C)CS(=O)(=O)c1oc(-c2ccc(F)cc2)nc1S(=O)(=O)c1ccccc1	HEK293 viab 4.5µM, SNCA expr inhib inconclusive (no result: GPT2 inh)
Nc1cc(C(F)(F)F)ccc1S	GPT2 inh 28µM
CCOC(=O)c1ccc(N2C(=O)c3n[nH]c(-c4ccco4)c3C2c2ccc(OCC)cc2)cc1 (configuration not stated)	HEK293 viab inconclusive, SNCA expr inhib 20µM (no result: GPT2 inh)
COc1cc(O)ccc1-c1nc2ccc(Br)cn2c1Nc1ccccc1C	HEK293 viab 14µM, SNCA expr inhib inconclusive (no result: GPT2 inh)
C[C@@]12C(=O)OC(=O)[C@@]1(C)C1CCC2O1	HEK293 viab inconclusive, SNCA expr inhib 15µM (no result: IP6K1 inh)
Cc1nc(CC(=O)N2CC[C@@H](NC(=O)c3cnccn3)[C@H](O)C2)cs1	none
COC(=O)COc1ccc(-c2nnc(Nc3ccc(O)cc3)c3ccccc23)cc1	HEK293 viab inconclusive, SNCA expr inhib 28µM (no result: GPT2 inh)
COc1ccc(NC(=O)N2CCC3(CC2)CN(c2ccccc2)C3=O)cc1OC	GPT2 inh inconclusive

Source: PubChem BioAssay (National Center for Advancing Translational Sciences (NCATS))
